RORgamma inh: qHTS for inhibitors of ROR gamma transcriptional activity. Drosophila S2 Gal4-RORgamma UAS-luciferase reporter, 20 h. Nuclear receptor ROR-gamma (Mus musculus), P51450. actives 5.4% (n = 310,000). Potency, µM (highest dose often 53.6 µM), usual class: inhibitors; also: nearly all actives have a fitted effect of over 60% in size
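Read-out: Photinus luciferase luminescence; inhibitors lower reporter signal. Insect Schneider cells with Gal4-ROR gamma fusion under metallothionein promoter, UAS reporter; 700 uM final copper sulfate induction, 20 hr, ambient temperature.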
Gal4-VP16 FLuc: VP16 counterscreen qHTS for inhibitors of ROR gamma transcriptional activity | AID 2546, 2010 | actives 3.5% (n = 310,000) | Drosophila S2 Gal4-VP16 UAS-luciferase, luminescence, 20 h | Potency, µM (top dose mostly 53.6 µM), most hits filed as inhibitors;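 also: Gal4-VP16 expression switched on by copper sulfate through the metallothionein promoter; nearly all actives have a fitted effect of over 50% in size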
TDP1 inh: qHTS Assay for Inhibitors of Tyrosyl-DNA Phosphodiesterase (TDP1); Potency, µM (doses to about 130 µM), usual class: inhibitors; Tyrosyl-DNA phosphodiesterase 1 (Homo sapiens), Q9NUW8; recombinant TDP1, AlphaScreen DNA substrate cleavage; actives 0.28% (n = 350,000); also: nearly all actives have a fitted effect of over 40% in size
Target sequence (Q9NUW8 whole entry, looked up): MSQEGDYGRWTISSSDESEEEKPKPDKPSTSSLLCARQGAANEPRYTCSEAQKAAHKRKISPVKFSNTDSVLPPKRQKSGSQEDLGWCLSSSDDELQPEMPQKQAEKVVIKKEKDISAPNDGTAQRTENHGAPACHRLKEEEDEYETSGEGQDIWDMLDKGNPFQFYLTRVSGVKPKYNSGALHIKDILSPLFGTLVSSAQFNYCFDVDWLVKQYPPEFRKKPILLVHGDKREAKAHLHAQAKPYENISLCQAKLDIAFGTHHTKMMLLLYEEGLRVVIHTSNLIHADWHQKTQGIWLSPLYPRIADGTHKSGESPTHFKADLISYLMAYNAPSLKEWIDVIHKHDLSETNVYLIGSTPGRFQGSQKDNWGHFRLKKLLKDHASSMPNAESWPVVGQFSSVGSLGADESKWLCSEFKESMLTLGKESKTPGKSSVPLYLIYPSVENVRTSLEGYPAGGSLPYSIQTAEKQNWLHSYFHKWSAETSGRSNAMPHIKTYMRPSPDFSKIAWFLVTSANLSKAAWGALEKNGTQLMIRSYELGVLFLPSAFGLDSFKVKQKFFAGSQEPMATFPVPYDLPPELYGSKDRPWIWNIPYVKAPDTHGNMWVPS
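Here, a 5' biotin and 3' phosphotyrosine-FITC DNA oligonucleotide reports Tdp1 activity: intact substrate bridges AlphaScreen beads, while cleavage leaves a 3' phosphate and drops signal. All incubations at room temperature.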
TDP1 cell CPT: qHTS for Inhibitors of human tyrosyl-DNA phosphodiesterase 1 (TDP1): qHTS in cells in presence of CPT; AID 686979, 2013; chicken DT40 Tdp1-/-;hTDP1 cells + 20 nM CPT, ATP luminescence, 48 h; actives 12% (n = 420,000); Potency, µM (titrated, usually from 46.2 µM), hits mostly inhibitors; also: nearly all actives have a fitted effect of over 55% in size
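Cell growth measured by CellTiter-Glo luminescence after a minimum 48 h, 37 C compound exposure with 20 nM CPT in Tdp1-knockout DT40 cells stably expressing hTDP1, seeded 400/well; qHTS titration format.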
TDP1 cell noCPT: qHTS for Inhibitors of human tyrosyl-DNA phosphodiesterase 1 (TDP1): qHTS in cells in absence of CPT; DT40 Tdp1-/- hTDP1 cells, no CPT, ATP luminescence, 48 h; Potency, µM (doses to about 46.2 µM), most hits filed as inhibitors; actives 15% (n = 420,000); also: nearly all actives have a fitted effect of over 55% in size
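Compound effects on proliferation are scored in DT40 Tdp1-/-;hTDP1 cells in the absence of CPT. ATP levels (CellTiter-Glo luminescence) are recorded after a ≥48 hr, 37 °C incubation.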
Of the large screens only hits and unclear results are named; the others gave an inactive call. The list is not random: actives were taken first. Their share in the collection is about 19%. Calls follow the shape of the dose curve; as a rule, active = well fitted curve in the direction sought with a large enough effect; inconclusive = small, poorly fitted or top-dose-only effect, or another doubt; inactive = no such curve, though single readings can be large; an effect the other way counts as inactive or inconclusive.

CCOC(=O)CNC(=S)N(Cc1ccccc1F)C1CCCCC1	RORgamma inh 11µM
Fc1ccccc1-c1n[nH]c(=S)n1C1CC1	RORgamma inh 10µM, Gal4-VP16 FLuc inconclusive (no result: TDP1 cell CPT, TDP1 cell noCPT)
COc1ccc(-c2cc(C(=O)Nc3cnn(Cc4ccccc4C)c3)no2)cc1OC	none
Cc1ccc(Cl)cc1N1CCN(C(=O)c2ccc3c(c2)N(Cc2ccccc2F)C(=O)c2ccccc2S3=O)CC1 (stereo not given)	TDP1 cell CPT inconclusive, TDP1 cell noCPT inconclusive (no result: RORgamma inh, Gal4-VP16 FLuc)
COc1ccccc1CCC(=O)O	none (no result: RORgamma inh, Gal4-VP16 FLuc, TDP1 inh)
COc1ccccc1NC(=O)CSc1nc(-c2ccc(C(C)(C)C)cc2)c(C#N)c(=O)[nH]1	none (no result: RORgamma inh, Gal4-VP16 FLuc)
Cc1ccc(S(=O)(=O)N2CCN(S(=O)(=O)c3ccc(C)cc3)C2c2ccccc2)cc1	TDP1 cell CPT 18µM, TDP1 cell noCPT inconclusive
CCCCOc1ccc(C(=O)C(CN2CCOCC2)c2ccccc2)cc1 (stereo not given)	RORgamma inh inconclusive, Gal4-VP16 FLuc inconclusive, TDP1 cell CPT 13µM, TDP1 cell noCPT 15µM
CCN(C(=O)c1cccc(NC(=O)c2ccccc2)c1)C1CCCCC1	TDP1 cell CPT 15µM, TDP1 cell noCPT inconclusive
Cc1ccc(C(=O)NCCc2ccccc2)cc1	RORgamma inh 4.5µM, Gal4-VP16 FLuc 4µM, TDP1 cell noCPT inconclusive (no result: TDP1 inh)
S=c1[nH]ncn1/N=C/c1cccc(Oc2ccccc2)c1	RORgamma inh 2.8µM, Gal4-VP16 FLuc 7.1µM
CC(C)N(C(=O)CSc1nc2c([nH]1)c(=O)n(C)c(=O)n2C)c1ccccc1	TDP1 cell CPT inconclusive
CCc1ccc(NC(=O)c2ccc3c(=O)n4c(nc3c2)CCCCC4)cc1	TDP1 cell CPT inconclusive, TDP1 cell noCPT inconclusive (no result: TDP1 inh)
CCc1ccccc1Nc1ncnc2ccccc12	TDP1 cell CPT inconclusive, TDP1 cell noCPT inconclusive (no result: TDP1 inh)
CCCOc1ccc(C(O)C(CN2CCOCC2)c2ccccc2)cc1 (stereo not given)	none
COc1ccc(CCNC(=O)CSc2nnc(-c3ccccc3)c3ccccc23)cc1OC	TDP1 cell CPT 16µM, TDP1 cell noCPT inconclusive
COc1ccc(CCC(=O)NNC(=O)Nc2cc(Cl)ccc2C)cc1	none
O=c1[nH]c(SCCOc2cccc3ccccc23)nc2ccccc12	TDP1 cell CPT inconclusive, TDP1 cell noCPT 7.3µM
O=C(COc1ccc2ccc(=O)oc2c1)N1CCN(c2ccc(F)cc2)CC1	TDP1 cell CPT inconclusive, TDP1 cell noCPT 23µM
CCOC(=O)C(=O)N1c2ccccc2C(N(C(=O)C(=O)OCC)c2ccccc2)CC1C (stereo not given)	TDP1 cell noCPT inconclusive
O=C(NCc1ccccc1Cl)c1ccc2c(c1)N(Cc1ccccc1)CCS2	TDP1 cell CPT 13µM, TDP1 cell noCPT 18µM (no result: RORgamma inh, Gal4-VP16 FLuc)
O=C(NCc1ccco1)c1cnn2c(C(F)(F)F)cc(-c3cccs3)nc12	Gal4-VP16 FLuc inconclusive, TDP1 cell CPT 14.6µM, TDP1 cell noCPT 20.6µM
c1ccc2c(c1)ncc1cccn12	none
O=C(COC(=O)c1ccc[nH]c1=O)NCCc1ccc(Cl)cc1Cl	none
CC1CCCN(C(=O)CSc2nnc(-c3cccnc3)n2C2CCCCC2)C1 (stereo not given)	none
NC(=O)CC(NC(=O)c1ccccc1)c1ccc(N2CCCCCC2)c([N+](=O)[O-])c1 (stereo not given)	Gal4-VP16 FLuc inconclusive, TDP1 cell CPT inconclusive, TDP1 cell noCPT 11.6µM (no result: TDP1 inh)
Brc1ccc(CNCCCSc2ncccn2)cc1	TDP1 cell CPT 15µM, TDP1 cell noCPT 16µM (no result: RORgamma inh, Gal4-VP16 FLuc)
COc1ccccc1Cn1c(=O)oc2ccc(C)cc21	none (no result: TDP1 inh)
Cc1ncoc1C(=O)N1CCCC(C(=O)c2cccc3ccccc23)C1 (stereo not given)	TDP1 cell CPT inconclusive, TDP1 cell noCPT inconclusive
CC(C)(C)OC(=O)N1CCC(c2c(C(=O)NC3CCN(Cc4ccccc4)CC3)cnn2-c2ccc(F)cc2F)CC1	TDP1 cell CPT 11.6µM, TDP1 cell noCPT 8.2µM (no result: RORgamma inh, Gal4-VP16 FLuc)
CC(=O)c1c(C)[nH]c(C(=O)Nc2cccc(C(F)(F)F)c2)c1C	RORgamma inh inconclusive, TDP1 cell CPT inconclusive, TDP1 cell noCPT 20.6µM (no result: TDP1 inh)
COc1ccc(N2CCN(c3cc(C)c4ccccc4n3)CC2)cc1	TDP1 cell noCPT inconclusive
CC1CCc2cc(F)ccc2N1C(=O)CCC(=O)O (stereo not given)	none
Cc1ccc2oc(=O)c3cnn(CC(=O)NCCN4CCOCC4)c3c2c1	none
COc1ccc2[nH]cc(CCNc3ncncc3-c3ccoc3)c2c1	Gal4-VP16 FLuc 11µM, TDP1 cell CPT 4.6µM, TDP1 cell noCPT 7.3µM (no result: TDP1 inh)
Cc1c(Cl)cccc1N=C(N)N=C(N)N	RORgamma inh inconclusive, TDP1 cell CPT inconclusive, TDP1 cell noCPT 23µM
Cc1ccnc(SCC(=O)N2CCN(C(c3ccccc3)c3ccccc3)CC2)n1	TDP1 cell CPT 23.1µM, TDP1 cell noCPT 16.4µM
Cn1cc(CNC(=O)c2ccc3nc(Cc4ccccc4F)oc3c2)cn1	Gal4-VP16 FLuc inconclusive, TDP1 cell noCPT inconclusive
CC(C)CN1CCNC(=O)C1CC(=O)NCCc1cnn(-c2ccccc2)c1 (stereo not given)	none
CN1CCN(C(=O)c2ccc(C(F)(F)F)cc2)CC1	TDP1 cell CPT inconclusive
C=CCc1ccc(OCCn2cccc2C=O)c(OC)c1	RORgamma inh 0.63µM, Gal4-VP16 FLuc 0.56µM, TDP1 cell noCPT inconclusive
Cc1nc2cc(NC(=O)N3CCCCC3)ccc2n1C	none
